Test results from PubChem BioAssay.
The source made the active and inactive calls.

Assays:
[1] = system: Human papillomavirus type 1a protein E7 (residues 44-93); experiment: small molecules binding HPV E7 44-93 – biochemical, small-molecule microarray, residues 44-93, 635 nm fluorescence, primary screen (AID 1108); conditions: fluorescence 635 nm, higher = more signal;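 note: E7 fragment applied at 1 µg/mL in TBST for 1 h at 4 C; score combines spot fluorescence with its signal to noise ratio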
[2] = hepatitis C replication reporter changes, two-sided – Huh7 cells, luciferase reporter, HCV replication inhibitor project, primary screen (AID 1109); conditions: Huh7 HCV replicon luciferase reporter, 48 h; higher = more signal;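 note: huh7 hepatoma cells harbouring a luciferase neomycin HCV replicon reporter; luciferase luminescence as measure of HCV replicon replication; test concentration not given here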
[3] = molecular target: Left-right determination factor 2 (Homo sapiens) (UniProt O00292); experiment: small molecules binding LEFTY2 protein – biochemical, small-molecule microarray, 635 nm fluorescence scan, primary screen (AID 1110); conditions: higher = more signal
[4] = molecular target: Calmodulin-1 (Homo sapiens) (UniProt P0DP23); experiment: small molecules binding calmodulin-1 with EGTA – biochemical, small-molecule microarray, Cy5-labelled CALM1, profiling panel (AID 1111); conditions: Cy5-CALM1 binding fluorescence, higher = more signal;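 note: labelled calmodulin applied in Tris saline Tween buffer holding calcium plus EGTA and DTT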
[5] = molecular target: Calmodulin-1 (Homo sapiens) (UniProt P0DP23); experiment: small molecules binding Ca-loaded calmodulin-1 – biochemical, small-molecule microarray, Cy5-labelled CALM1, plus calcium, artefact control for SMM control-protein annotation, profiling panel (AID 1112); conditions: Cy5-CALM1 binding fluorescence, higher = more signal;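 note: score merges spot fluorescence with signal to noise from triplicate slides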
[6] = probe aWnt5a binding to arrayed compounds – biochemical, biotinylated probe, 635/667 nm fluorescence, primary screen (AID 1113); conditions: small-molecule microarray, higher = more signal;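 note: score merges 667 nm fluorescence intensity with signal-to-noise per printed feature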
[7] = probe aShh binding to arrayed compounds – biochemical, biotinylated probe, 635/667 nm fluorescence, primary screen (AID 1114); conditions: small-molecule microarray, higher = more signal;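 note: probe is biotin-labelled aShh protein from a stem cell growth factor screen; measures binding of labelled protein to compounds printed on the slide; score merges feature fluorescence at 667 nm with signal-to-noise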
[8] = probe aNog binding to arrayed compounds – biochemical, biotinylated probe, 635/667 nm fluorescence, primary screen (AID 1115); conditions: small-molecule microarray, higher = more signal;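 note: probe is biotinylated aNog protein used at 0.15 µg/mL for 1 h at 4 C; z-score combines 667 nm fluorescence of each spot with its signal to noise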
[9] = molecular target: Torsin-1A-interacting protein 1 (Homo sapiens) (UniProt Q5JTV8); experiment: compound microarray binding of lysate hLAP1 – cell lysate, small-molecule microarray, COS7 lysate, 635/667 nm fluorescence, primary screen (AID 1116); conditions: 635 nm fluorescence, higher = more signal
[10] = molecular target: Alpha-bungarotoxin (Bungarus multicinctus) (UniProt P60615); experiment: compounds binding labelled alpha-BTX control protein – biochemical, small-molecule microarray, Alexa647 label, 635/667 nm fluorescence, artefact control for SMM control protein annotation, profiling panel (AID 1117); conditions: alpha-BTX-A647 binding fluorescence, higher = more signal
Albumin (Bos taurus) = Albumin (Bos taurus) (UniProt P02769); experiment: compounds binding labelled BSA control protein – biochemical, small-molecule microarray, Alexa647 label, 635/667 nm fluorescence, artefact control for SMM control protein annotation, profiling panel (AID 1118); conditions: BSA-A647 binding, fluorescence 635 nm, higher = more signal;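 note: score merges 667 nm emission intensity and signal-to-noise per printed compound spot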
[11] = probe aXIP binding to arrayed compounds – biochemical, NeuroSMM set, 635/667 nm fluorescence, primary screen (AID 1119); conditions: small-molecule microarray, higher = more signal, called active from +8 up or from −8 down;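 note: probe is the protein aXip251-270 applied at 1 µg/mL to compound-printed slides; binding of probe to printed compounds measured as 667 nm fluorescence plus signal to noise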
[12] = probe aNOTCH3 binding on compound microarray – biochemical, small-molecule microarray, 635/667 nm fluorescence, primary screen (AID 1120); conditions: higher = more signal;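 note: probe is a biotin-tagged antibody raised against NOTCH3 rather than NOTCH3 protein; score merges spot fluorescence near 667 nm with spot signal to noise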
[13] = probe aNOTCH2 binding on compound microarray – biochemical, small-molecule microarray, 635/667 nm fluorescence, primary screen (AID 1121); conditions: higher = more signal;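 note: score merges feature fluorescence read at 667 nm with its signal to noise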
[14] = molecular target: Carbonic anhydrase 2 (Homo sapiens) (UniProt P00918); experiment: compounds binding carbonic anhydrase 2 – biochemical, small-molecule microarray, Alexa647-labelled CAII, profiling panel (AID 1122); conditions: CAII-A647 binding fluorescence, higher = more signal
[15] = COS7 lysate on small-molecule microarray, probe aHis, 635 nm (AID 1123); conditions: COS7 cell lysate, fluorescence, higher = more signal;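 note: z-score combines 667nm fluorescence intensity with signal-to-noise per printed compound spot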
[16] = probe aLAP1 signal on lysate-treated microarray – cell lysate, small-molecule microarray, COS7 lysate, primary screen (AID 1124); conditions: probe aLAP1, fluorescence, higher = more signal;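 note: lysate comes from COS7 cells expressing LAP1 and is applied at 0.3 µg/mL; score merges spot fluorescence near 667 nm with signal-to-noise over triplicate slides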
Sam68 (KHDRBS1) = experiment: compounds binding KHDRBS1 protein – biochemical, small-molecule microarray, 635 nm fluorescence, primary screen (AID 1125); conditions: higher = more signal;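 note: score merges 667 nm channel intensity with signal to noise over triplicate slides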
[17] = system: Chordin-like protein 2 (CHRDL2); experiment: compounds binding chordin-like 2 – biochemical, small-molecule microarray, 635 nm fluorescence, primary screen (AID 1126); conditions: fluorescence 635 nm, higher = more signal;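 note: printed compound slides probed with Chrdl2 protein at 4 µg/mL for 1 h at 4 C; score merges 667 nm emission intensity with signal to noise over three replicate slides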
[18] = molecular target: Concanavalin-A (Canavalia ensiformis) (UniProt P02866); experiment: compounds binding concanavalin A lectin – biochemical, small-molecule microarray, Alexa647 label, 635 nm, artefact control for SMM control protein annotation, primary screen (AID 1127); conditions: ConA-A647 binding fluorescence, higher = more signal;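 note: z combines 667 nm emission intensity with signal-to-noise across three replicate slides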
Concanavalin-A (Canavalia ensiformis), sequence (P02866 whole entry, looked up): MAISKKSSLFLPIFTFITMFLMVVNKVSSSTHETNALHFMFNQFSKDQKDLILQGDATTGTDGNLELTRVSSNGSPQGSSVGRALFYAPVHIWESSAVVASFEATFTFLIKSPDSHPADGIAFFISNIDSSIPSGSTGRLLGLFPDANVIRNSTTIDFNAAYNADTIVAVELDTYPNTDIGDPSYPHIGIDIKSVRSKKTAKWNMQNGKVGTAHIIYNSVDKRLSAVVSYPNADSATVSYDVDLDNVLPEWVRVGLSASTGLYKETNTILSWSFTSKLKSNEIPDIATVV

Albumin (Bos taurus), sequence (P02769 whole entry, looked up): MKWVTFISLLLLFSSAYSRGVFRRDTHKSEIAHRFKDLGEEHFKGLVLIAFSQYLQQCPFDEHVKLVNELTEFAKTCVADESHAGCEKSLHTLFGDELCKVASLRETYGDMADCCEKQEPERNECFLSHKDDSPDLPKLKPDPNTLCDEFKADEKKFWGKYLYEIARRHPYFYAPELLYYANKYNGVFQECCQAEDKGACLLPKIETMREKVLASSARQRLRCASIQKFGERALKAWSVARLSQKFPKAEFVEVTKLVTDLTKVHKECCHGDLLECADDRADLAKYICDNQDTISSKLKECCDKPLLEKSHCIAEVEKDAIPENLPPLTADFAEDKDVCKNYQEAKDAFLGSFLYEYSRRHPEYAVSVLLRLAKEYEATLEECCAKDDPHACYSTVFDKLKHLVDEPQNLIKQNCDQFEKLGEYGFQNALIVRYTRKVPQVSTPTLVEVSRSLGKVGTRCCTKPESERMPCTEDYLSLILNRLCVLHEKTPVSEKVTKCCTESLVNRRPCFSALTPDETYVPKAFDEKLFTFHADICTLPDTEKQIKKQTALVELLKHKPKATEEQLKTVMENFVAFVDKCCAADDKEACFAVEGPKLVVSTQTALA
Torsin-1A-interacting protein 1 (Homo sapiens), sequence (Q5JTV8 whole entry, looked up): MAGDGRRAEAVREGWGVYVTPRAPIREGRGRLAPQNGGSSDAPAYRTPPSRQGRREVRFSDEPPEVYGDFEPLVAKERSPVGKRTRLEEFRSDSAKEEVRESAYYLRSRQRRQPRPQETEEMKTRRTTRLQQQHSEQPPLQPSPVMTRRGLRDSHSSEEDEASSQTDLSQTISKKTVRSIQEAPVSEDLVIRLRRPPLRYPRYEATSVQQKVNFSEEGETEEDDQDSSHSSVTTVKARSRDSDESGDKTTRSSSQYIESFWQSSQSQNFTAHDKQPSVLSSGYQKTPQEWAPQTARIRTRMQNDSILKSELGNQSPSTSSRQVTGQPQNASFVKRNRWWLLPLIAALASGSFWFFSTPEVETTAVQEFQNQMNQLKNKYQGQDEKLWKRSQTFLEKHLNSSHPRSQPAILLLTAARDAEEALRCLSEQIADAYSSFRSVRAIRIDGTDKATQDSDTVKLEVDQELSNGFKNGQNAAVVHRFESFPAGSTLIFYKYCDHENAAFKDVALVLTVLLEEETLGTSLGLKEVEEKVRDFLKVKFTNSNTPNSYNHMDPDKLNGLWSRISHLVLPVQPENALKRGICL
Alpha-bungarotoxin (Bungarus multicinctus), sequence (P60615 whole entry, looked up): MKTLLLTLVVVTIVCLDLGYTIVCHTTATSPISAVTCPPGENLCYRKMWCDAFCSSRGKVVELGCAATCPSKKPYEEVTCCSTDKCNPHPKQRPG
Left-right determination factor 2 (Homo sapiens), sequence (O00292 whole entry, looked up): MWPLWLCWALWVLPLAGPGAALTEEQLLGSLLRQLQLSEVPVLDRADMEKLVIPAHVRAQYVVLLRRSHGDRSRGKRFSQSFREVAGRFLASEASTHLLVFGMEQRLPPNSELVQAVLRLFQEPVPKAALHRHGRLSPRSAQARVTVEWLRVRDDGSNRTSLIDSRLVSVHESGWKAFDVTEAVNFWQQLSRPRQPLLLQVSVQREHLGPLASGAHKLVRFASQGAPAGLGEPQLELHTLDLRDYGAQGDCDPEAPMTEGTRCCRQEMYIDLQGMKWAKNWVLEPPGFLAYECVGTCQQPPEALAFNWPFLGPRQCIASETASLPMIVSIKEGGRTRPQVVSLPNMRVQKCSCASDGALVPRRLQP

Structure (SMILES)	composite z-score [1]	z-score [2]	composite z-score [3]	composite z-score [4]	composite z-score [5]	composite z-score [6]	composite z-score [7]	composite z-score [8]	composite z-score [9]	composite z-score [10]	composite z-score (Albumin (Bos taurus))	composite Z-score [11]	composite z-score [12]	composite z-score [13]	composite z-score [14]	composite z-score [15]	composite z-score [16]	composite z-score (Sam68 (KHDRBS1))	composite z-score [17]	composite z-score [18]
CCCCCCCCCCC(O)C1C=CC2C(=O)N(C)C(=O)C2N1Nc1ccc([N+](=O)[O-])cc1[N+](=O)[O-] (stereo not given)	1.38	-1.06	-0.323	1.62	1.05	0.0308	0.151	0.441	1.83	1.18	0.884	0.423 (inactive)	0.0668	0.0807	0.589	2.32	0.141	1.11	-0.0731	1.14
O=C1O[C@H](c2ccccc2)[C@H](c2ccccc2)N2[C@H]1[C@@H](C(=O)Nc1nc3ccccc3s1)[C@]1(C(=O)Nc3ccccc31)[C@H]2c1ccc(OCCO)cc1	1.36	-2.64	0.807	0.504	-0.302	-0.16	0.0899	-0.411	0.442	1.02	0.471	-0.393 (inactive)	0.23	-0.0895	0.546	0.823	0.328	1.3	0.608	1.12
C=CCC(OC(C)=O)[C@@H]1[C@@H](N(Cc2ccc(-c3ccccc3)cc2)C(=O)Cc2ccc(F)cc2)c2cc(OCCCO)ccc2N1C(=O)Cc1ccc(OC)cc1 (stereo not given in full)	-0.0218	-0.71	0.0922	0.498	-0.124	-0.0478	-0.343	-0.394	-0.002	0.215	-0.0495	-0.101 (inactive)	-0.0817	-0.141	0.207	0.377	0.0514	-0.274	-0.0031	0.774
COC(=O)[C@@]1(Cc2ccc(OC)cc2)[C@@H]2C(=CC(=O)[C@H]2CC(=O)C(=O)N(C)C)CN1C(=O)c1ccccc1	1.42	-2.8	-0.195	2.21	0.775	0.268	0.1	2.25	0.755	0.923	0.982	-0.0238 (inactive)	0.848	0.358	0.777	2.47	0.536	1.31	-0.501	1.11
COC(=O)[C@@]1(Cc2ccccc2)[C@H]2c3cc(C(=O)N(C)C)n(CCN4CNCC4=O)c3C[C@H]2CN1C(=O)c1ccccc1	-0.5	0.188	-1.47	2.98	-2.29	0.401	0.0183	1.99	4.42	3.12	0.984	0.0052 (inactive)	0.571	0.37	0.826	-0.325	1.26	-0.764	-1.16	-1.42
CC(C)C[C@@H]1NC(=O)[C@@H]2C[C@H](C(=O)NCCCCCN)[C@H](c3ccc(O)cc3)N2C1=O	1.36	-0.196	1.46	1.17	0.953	-0.0194	0.108	-0.651	1.19	1.2	0.85	-0.285 (inactive)	-0.169	-0.102	0.577	1.48	0.17	1.33	0.25	1.17
[N-]=[N+]=NCc1ccccc1[C@H]1OC(c2ccc(OCCCO)cc2)=N[C@@]1(CCS(=O)(=O)c1ccccc1)C(=O)N1CCCCC1	-0.695	-1.11	0.651	2.25	0.735	0.16	0.385	1.15	1.22	2.96	1.05	0.32 (inactive)	0.268	0.0562	0.753	2.83	0.512	1.31	-0.565	1.2
C=C[C@@H](OC)[C@H](OC(=O)Nc1ccc(SC)cc1)c1ccc(O)c(F)c1	1.33	0.362	-0.374	-0.25	-0.479	-0.142	-0.0626	0.0553	0.345	1.22	0.622	-0.584 (inactive)	0.0337	-0.0891	0.699	2.18	0.683	1.07	0.0611	0.0462
COC(=O)Cn1c(C(=O)N(C)C)cc2c1C[C@H]1CN(C(=O)c3ccccc3)[C@@](Cc3ccc(F)cc3)(C(=O)OC)[C@@H]21	0.389	0.387	0.484	0.642	0.496	0.328	0.235	0.715	0.768	0.368	0.944	-0.155 (inactive)	0.541	0.267	0.884	0.56	0.108	-0.167	0.0171	0.136
C[N+](C)(C)CCCC[C@@H]1NC(=O)[C@H]2C[C@@H](C(=O)NCCCCCCN)[C@@H](c3ccc(O)cc3)N2C1=O	1.17	-0.481	0.0608	0.756	0.342	0.127	0.541	0.0561	0.567	0.925	0.98	0.289 (inactive)	0.201	0.14	0.685	1.08	-0.186	1.23	-0.117	1.13
C=C(/C(=C/C[C@H](OC(C)=O)c1cccc(OCCO)c1)c1cnc2ccccc2c1)C(C)C	1.05	-2.31	0.524	-0.309	-0.502	-0.118	-0.264	0.0811	0.235	1.19	0.195	0.896 (inactive)	0.0701	-0.0859	0.547	0.276	-0.313	0.615	1.05	0.689
